Assay results reported in the supplement of paper PMC7366291.
Counter-ions that a name gives are not always drawn. ± gives the standard deviation or the standard deviation of the averaged measurements.

How the values were obtained:
Settings in all cases: 25 µM; exposure: 24-48 hpf
[1] = test system: Danio rerio Tg(wt1b:EGFP) embryo, pronephros; experiment: glomerular separation, fold change vs DMSO control; higher = glomeruli further apart (abnormal)
Summary of the method: (§1)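 Dechorionated Tg(wt1b:EGFP) zebrafish embryos were treated with 25 μM compound in 0.5% DMSO, in HEPES-buffered E3 with 0.003% PTU, from 24 to 48 hpf at 28.5°C. On maximum projections of dorsal pronephros images, 16 hand-placed reference points in Fiji gave distances and angles, and values more than 2 SD from the feature mean were left out. Results are fold changes over the mean of same-day DMSO-treated embryos.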

[2] = test system: Danio rerio Tg(wt1b:EGFP) embryo, pronephros; experiment: glomerular width (mean of left and right), fold change vs DMSO control; higher = wider glomerulus
Summary of the method: as §1

[3] = test system: Danio rerio Tg(wt1b:EGFP) embryo, pronephros; experiment: fraction of imaged embryos annotated as normal kidney; higher = less nephrotoxic; extreme values may be limits of the assay
Summary of the method: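 The read-out is the proportion of embryos in each treatment manually annotated as normal-kidney. Exposure ran from 24 to 48 hpf at 28.5°C in 12-well plates, using dechorionated Tg(wt1b:EGFP) zebrafish embryos in 5 mM HEPES-buffered E3 with 0.003% PTU, 0.5% DMSO and 25 μM compound. For imaging, larvae were anaesthetised with tricaine, positioned dorsally in agarose-filled 96-well plates and captured by widefield fluorescence (470 nm, 10 z-slices), with scoring done on maximum projections.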

[4] = test system: Danio rerio Tg(wt1b:EGFP) embryo, pronephros; experiment: pronephric angle neck segment to proximal convoluted tubule (mean of left and right), fold change vs DMSO control; higher = larger pronephric angle
Summary of the method: as §1

SMILES	glomerular separation [1]	glomerular width [2]	fraction of imaged embryos annotated as normal kidney [3]	pronephric angle neck segment [4]
CN(c1nccc(=O)[nH]1)C1CCN(c2nc3ccccc3n2Cc2ccc(F)cc2)CC1 [Mizolastine]	1.05 ± 0.25	1.1 ± 0.017	0.917	0.937 ± 0.015
O=C(c1ccc(OCCN2CCCCC2)cc1)c1c(-c2ccc(O)cc2)sc2cc(O)ccc12 [Raloxifene hydrochloride]	0.793 ± 0.18	0.98 ± 0.059	0.917	1.01 ± 0.025
CCN(CC)CCNC(=O)c1cc(Br)c(N)cc1OC [Bromopride]	0.903 ± 0.35	1.04 ± 0.015	1	1.02 ± 0.036
Nc1nnc(-c2cccc(Cl)c2Cl)c(N)n1 [Lamotrigine]	0.99 ± 0.4	0.999 ± 0.016	0.9	0.998 ± 0.039
CC(C)(C)C(=O)OCOC(=O)[C@@H]1N2C(=O)[C@@H](/N=C/N3CCCCCC3)[C@H]2SC1(C)C [Pivmecillinam hydrochloride]	0.772 ± 0.17	1.101 ± 0.0091	0.75	1.04 ± 0.012
CN(C)CCOC(c1ccc(Cl)cc1)c1ccccn1 (stereo unspecified) [Carbinoxamine maleate salt]	0.746 ± 0.34	0.999 ± 0.048	0.9	1.01 ± 0.026
CC(=O)Oc1cc(C(C)C)c(OCCN(C)C)cc1C [Moxisylyte hydrochoride]	0.853 ± 0.24	1.03 ± 0.0053	0.917	0.977 ± 0.068
CC(C)n1c(/C=C/C(O)CC(O)CC(=O)O)c(-c2ccc(F)cc2)c2ccccc21 (stereo unspecified) [Fluvastatin sodium salt]	4.31 ± 1.6	0.609 ± 0.057	0	1.56 ± 0.093
Cc1c(Nc2ncccc2C(=O)O)cccc1C(F)(F)F [Flunixin meglumine]	6.16 ± 1.6	0.491 ± 0.031	0	1.9787 ± 0.0013
CN(C(=O)CN(CCO)CC(=O)N(C)C(C)(C)Cc1ccccc1)C(C)(C)Cc1ccccc1 [Oxethazaine]	0.855 ± 0.18	1.1 ± 0.017	0.727	0.94 ± 0.059
CC(=O)N[C@@H](CS)C(=O)O [Acetylcysteine]	0.784 ± 0.26	1.035 ± 0.0055	0.917	1.0017 ± 0.00093
CCN(CC)CCOC(=O)c1ccc(N)cc1 [Procaine hydrochloride]	0.828 ± 0.2	1.057 ± 0.0024	0.667	1.081 ± 0.0098
NC(=O)OCC(COC(N)=O)c1ccccc1 [Felbamate]	0.918 ± 0.32	1.05 ± 0.031	0.833	1.01 ± 0.013
Cc1c(OCC(F)(F)F)ccnc1C[S+]([O-])c1nc2ccccc2[nH]1 (stereo unspecified) [Lansoprazole]	1.25 ± 0.57	0.949 ± 0.04	0.333	1.17 ± 0.034
CC[C@H](C)C(=O)O[C@H]1C[C@H](O)C=C2C=C[C@H](C)[C@H](CC[C@@H](O)C[C@@H](O)CC(=O)O)[C@H]21 [Pravastatin]	1.12 ± 0.39	0.865 ± 0.051	1	1.03 ± 0.035
CN1C(=O)CC(c2ccccc2)C1=O (stereo unspecified) [Phensuximide]	0.924 ± 0.43	0.9434 ± 0.0058	0.889	0.997 ± 0.013
NC[C@@H]1O[C@@H](O[C@H]2[C@H](O)[C@@H](O[C@H]3O[C@H](CO)[C@@H](O)[C@H](N)[C@H]3O)[C@H](N)C[C@@H]2N)[C@@H](O)[C@H](O)[C@H]1O [Kanamycin A sulfate]	1.07 ± 0.33	1.01 ± 0.046	0.667	1.01 ± 0.052
CC(=O)OCC(=O)[C@@]12N=C(C)O[C@@H]1C[C@H]1[C@@H]3CCC4=CC(=O)C=C[C@]4(C)[C@H]3[C@@H](O)C[C@@]12C [Deflazacort]	1.15 ± 0.41	1.06 ± 0.014	0.25	0.944 ± 0.058
COc1cc2ncnc(Nc3ccc(F)c(Cl)c3)c2cc1OCCCN1CCOCC1 [Gefitinib]	1.29 ± 0.64	0.981 ± 0.034	1	1.02 ± 0.024
Cc1ccc(/C(=C\CN2CCCC2)c2ccccn2)cc1 [Triprolidine hydrochloride]	0.823 ± 0.16	1.035 ± 0.0046	0.917	1.04 ± 0.045
CC[C@H](C)C(=O)O[C@H]1C[C@@H](C)C=C2C=C[C@H](C)[C@H](CC[C@@H]3C[C@@H](O)CC(=O)O3)[C@H]21 [Lovastatin]	5.64 ± 2.1	0.622 ± 0.012	0	1.54 ± 0.057
CCN(CC)C(=O)Nc1ccc(OCC(O)CNC(C)(C)C)c(C(C)=O)c1 (stereo unspecified) [Celiprolol hydrochloride]	0.729 ± 0.21	1.03 ± 0.018	0.833	0.964 ± 0.046
CC[C@@H](CO)NCCN[C@@H](CC)CO [Ethambutol dihydrochloride]	1.28 ± 0.4	0.965 ± 0.028	0.75	1.02 ± 0.076
O=C1CN(/N=C/c2ccc([N+](=O)[O-])o2)C(=O)N1 [Nitrofurantoin]	0.915 ± 0.35	1.04 ± 0.012	0.833	0.968 ± 0.015
CCc1cccc(CC)c1NC(=O)CN(CC(=O)O)CC(=O)O [Etifenin]	1.34 ± 0.55	1.052 ± 0.01	0.667	1.01 ± 0.015
C(=C\c1ccccc1)/CN1CCN(C(c2ccccc2)c2ccccc2)CC1 [Cinnarizine]	1.15 ± 0.31	1.03 ± 0.024	0.75	0.995 ± 0.045
CN(C)CCN(Cc1ccc(Cl)cc1)c1ccccn1 [Chloropyramine hydrochloride]	0.981 ± 0.57	1.07 ± 0.064	0.917	0.964 ± 0.016
C[C@H]1NC(=O)NC1=O [Methylhydantoin-5-(D)]	0.867 ± 0.33	0.991 ± 0.011	0.917	1.02 ± 0.02
C#C[C@]1(O)CC[C@H]2[C@@H]3CCc4cc(OC)ccc4[C@H]3CC[C@@]21C [Ethynylestradiol 3-methyl ether]	0.896 ± 0.42	1.038 ± 0.0014	0.833	1.03 ± 0.013
